Inconclusive results are not listed. A call without a number means that no potency is given here. Activity calls are given as the source filed them. Calls follow the shape of the dose curve; as a rule, active = well fitted curve in the direction sought with a large enough effect; inconclusive = small, poorly fitted or top-dose-only effect, or another doubt; inactive = no such curve, though single readings can be large; an effect the other way counts as inactive or inconclusive.
What was measured:
[1] = Quantitative High-Throughput drug screen in 47 multiple myeloma cell lines against the NCATS MIPE library collection: KMM1_JCRB cell viability assay (AID 1918960); also: nearly all actives have a fitted effect of over 30% in size
Method in brief: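 Cell viability inhibition in this qHTS is measured via ATP content (CellTiter-Glo) after 48 h drug exposure at 37 °C. Wells hold 500 cells; DMSO-treated wells define 100% and medium-only wells 0%.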

[2] = Quantitative High-Throughput drug screen in 47 multiple myeloma cell lines against the NCATS MIPE library collection: KHM11_PLB cell viability assay (AID 1918962); also: nearly all actives have a fitted effect of over 35% in size
Method in brief: (§1)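 Relative luminescence from CellTiter-Glo served as the viability signal, referenced to DMSO-treated (100%) and cell-free medium (0%) controls. Treatment lasted 48 hours at 37C with 500 cells per well.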

[3] = Quantitative High-Throughput drug screen in 47 multiple myeloma cell lines against the NCATS MIPE library collection: JIM3_ECACC cell viability assay (AID 1918963; also: nearly all actives have a fitted effect of over 35% in size)
Method in brief: as §1

[4] = Quantitative High-Throughput drug screen in 47 multiple myeloma cell lines against the NCATS MIPE library collection: JIM1_ECACC cell viability assay (AID 1918964)
Method in brief: (§2)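 Luminescent ATP measurement with CellTiter-Glo gives viability, scaled between DMSO-only wells (100%) and media-only wells (0%). Cells, 500 per well, faced library compounds for 48 hours at 37C.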

[5] = Quantitative High-Throughput drug screen in 47 multiple myeloma cell lines against the NCATS MIPE library collection: INA6_PLB cell viability assay (AID 1918965; also: nearly all actives have a fitted effect of over 55% in size)
Method in brief: as §1

[6] = Quantitative High-Throughput drug screen in 47 multiple myeloma cell lines against the NCATS MIPE library collection: Karpas25_ECACC cell viability assay (AID 1918968; also: nearly all actives have a fitted effect of over 35% in size)
Method in brief: as §2

[7] = Quantitative High-Throughput drug screen in 47 multiple myeloma cell lines against the NCATS MIPE library collection: JJN3_DSMZ cell viability assay (AID 1918966; also: nearly all actives have a fitted effect of over 50% in size)
Method in brief: as §2

[8] = Quantitative High-Throughput drug screen in 47 multiple myeloma cell lines against the NCATS MIPE library collection: H1112_PLB cell viability assay (AID 1918967; also: nearly all actives have a fitted effect of over 30% in size)
Method in brief: as §2

[9] = Quantitative High-Throughput drug screen in 47 multiple myeloma cell lines against the NCATS MIPE library collection: KMS27_JCRB cell viability assay (AID 1918970); also: nearly all actives have a fitted effect of over 30% in size
Method in brief: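 Myeloma cells (500 per well) were exposed to MIPE 4.0 compounds for 48 h at 37 °C, 5% CO2; viability was read as ATP luminescence with CellTiter-Glo, normalized to DMSO-only (100%) and media-only (0%) wells.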
Potency is read from the fitted curve at half-maximal effect.

Structure (SMILES): N#CC(=C(N)Sc1ccccc1N)C(C#N)=C(N)Sc1ccccc1N
- Potency [1]: 18.7 µM (active)
- Potency [2]: 0.662 µM (active)
- Potency [3]: 18.7 µM (active)
- Potency [4]: 16.6 µM (active)
- Potency [5]: 16.6 µM (active)
- Potency [6]: 8.33 µM (active)

Structure (SMILES): CC(C)C[C@H](CC(=O)O)C(=O)N[C@@H](Cc1c[nH]c2ccccc12)C(=O)N[C@@H](C)c1ccccc1
- Potency [1]: inactive
- Potency [2]: inactive
- Potency [3]: inactive
- Potency [7]: inactive
- Potency [8]: inactive

Structure (SMILES): COc1ccc2c3c1OC1C[C@@H](O)C=C[C@@]31CCN(C)C2 (stereo partly specified)
- Potency [1]: inactive
- Potency [3]: 14.8 µM (active)
- Potency [4]: inactive
- Potency [7]: 4.18 µM (active)
- Potency [9]: inactive

Structure (SMILES): Nc1ncnc2ccccc12
- Potency [1]: inactive
- Potency [3]: inactive
- Potency [4]: inactive
- Potency [5]: inactive
- Potency [7]: inactive
- Potency [9]: inactive

Structure (SMILES): O=C(CCN1CCN(C(=O)OCc2cc(Cl)cc(Cl)c2)CC1)c1ccc2[nH]c(=O)oc2c1
- Potency [1]: inactive
- Potency [2]: 2.64 µM (active)
- Potency [3]: inactive
- Potency [8]: inactive

Structure (SMILES): C[C@]12CCC3c4ccc(O)cc4CCC3C1CCC2=O (stereo partly specified)
- Potency [1]: inactive
- Potency [2]: inactive
- Potency [3]: inactive
- Potency [8]: inactive

Structure (SMILES): O=c1cc(-c2ccccc2)oc2cc(O)cc(O)c12
- Potency [1]: 20.9 µM (active)
- Potency [2]: inactive
- Potency [3]: 16.6 µM (active)
- Potency [8]: inactive

Structure (SMILES): O=C(N[C@@H](c1ccccc1)[C@@H]1CCCCN1)c1cccc(C(F)(F)F)c1Cl
- Potency [1]: inactive
- Potency [3]: inactive
- Potency [4]: inactive
- Potency [5]: inactive
- Potency [7]: inactive
- Potency [8]: 14.8 µM (active)
- Potency [6]: inactive

Structure (SMILES): CC#CCn1c(N2CCC[C@@H](N)C2)nc2c1c(=O)n(Cc1nc(C)c3ccccc3n1)c(=O)n2C
- Potency [1]: inactive
- Potency [2]: inactive
- Potency [7]: 3.72 µM (active)
- Potency [6]: 14.8 µM (active)

Structure (SMILES): C[N+](C)(C)CC(=O)O
- Potency [1]: inactive
- Potency [2]: inactive
- Potency [8]: inactive

Structure (SMILES): C=C1C(=O)OC2C=C(C)CCC=C(C)CCC12 (stereo unspecified)
- Potency [1]: 16.6 µM (active)
- Potency [2]: inactive
- Potency [4]: 14.8 µM (active)
- Potency [5]: 16.6 µM (active)
- Potency [7]: 16.6 µM (active)
- Potency [6]: 20.9 µM (active)
- Potency [9]: 20.9 µM (active)

Structure (SMILES): COc1cc(O)c2c(c1)C(=O)c1cc(C)cc(O)c1C2=O
- Potency [1]: inactive
- Potency [2]: inactive
- Potency [3]: inactive
- Potency [8]: inactive
- Potency [9]: inactive

Structure (SMILES): CCCCCCCCCCCC1=C(O)C(=O)C=C(O)C1=O
- Potency [1]: 2.96 µM (active)
- Potency [3]: 4.69 µM (active)
- Potency [4]: 0.59 µM (active)
- Potency [5]: 2.64 µM (active)
- Potency [9]: 0.187 µM (active)

Structure (SMILES): OC[C@H]1O[C@@H](n2cnc3c2NC=NC[C@@H]3O)C[C@H]1O
- Potency [1]: inactive
- Potency [2]: inactive
- Potency [4]: inactive
- Potency [5]: inactive
- Potency [7]: 23.5 µM (active)
- Potency [9]: 13.2 µM (active)

Structure (SMILES): COC(=O)N[C@H](C(=O)N1CCC[C@@H]1c1ncc(-c2ccc(-c3ccc(-c4cnc([C@@H]5CCCN5C(=O)[C@@H](NC(=O)OC)C(C)C)[nH]4)cc3)cc2)[nH]1)C(C)C
- Potency [1]: 16.6 µM (active)
- Potency [3]: 18.7 µM (active)
- Potency [4]: 20.9 µM (active)
- Potency [7]: 23.5 µM (active)
- Potency [6]: 23.5 µM (active)
- Potency [9]: 23.5 µM (active)

Structure (SMILES): CN(C[C@@H]1COCCO1)S(=O)(=O)Nc1ccc2ccc3ncc(-c4cnn(C)c4)cc3c(=O)c2c1
- Potency [1]: 1.48 µM (active)
- Potency [2]: 0.743 µM (active)
- Potency [5]: 4.18 µM (active)
- Potency [8]: 1.66 µM (active)
- Potency [6]: 3.32 µM (active)

Structure (SMILES): O=C1NC(=O)C(=Cc2ccc3nccnc3c2)S1
- Potency [1]: 2.04 µM (active)
- Potency [3]: 10.2 µM (active)
- Potency [5]: 7.24 µM (active)
- Potency [7]: 8.12 µM (active)
- Potency [8]: 6.45 µM (active)
- Potency [6]: 5.75 µM (active)

Structure (SMILES): COCCCCC(=NOCCN)c1ccc(C(F)(F)F)cc1
- Potency [1]: inactive
- Potency [3]: inactive

Structure (SMILES): CCC(=O)O[C@]1(C(=O)CO)CC[C@H]2[C@@H]3CCC4=CC(=O)CC[C@]4(C)[C@@H]3CC[C@@]21C
- Potency [1]: inactive
- Potency [2]: inactive
- Potency [3]: inactive
- Potency [7]: inactive
- Potency [9]: inactive

Structure (SMILES): C[C@H]1[C@H](NC(=O)C(=NOC(C)(C)C(=O)O)c2csc(N)n2)C(=O)N1S(=O)(=O)O
- Potency [1]: inactive
- Potency [2]: inactive
- Potency [3]: inactive
- Potency [8]: inactive

Structure (SMILES): CC1(C)S[C@H]2[C@H](NC(=O)[C@@H](N)c3ccc(O)cc3)C(=O)N2[C@@H]1C(=O)O
- Potency [1]: 2.09 µM (active)
- Potency [3]: inactive
- Potency [4]: 7.43 µM (active)
- Potency [5]: 20.9 µM (active)
- Potency [8]: inactive
- Potency [6]: 4.69 µM (active)

Structure (SMILES): COc1cc2c(cc1OC)CN(CCc1ccc(NC(=O)c3cc(OC)c(OC)cc3NC(=O)c3cnc4ccccc4c3)cc1)CC2
- Potency [1]: inactive
- Potency [2]: 20.9 µM (active)
- Potency [3]: 23.5 µM (active)
- Potency [7]: 0.526 µM (active)
- Potency [6]: 8.33 µM (active)
- Potency [9]: inactive
